PubChem BioAssay (EPA / NIEHS)
Several values for one entry are separate records, joined by “and”; a condition that tells them apart may be missing. Equal entries are not always repeated. Records with an inconclusive call do not appear. Activity calls are given as the source filed them. How the source made its calls, unless noted: active means hit-call score of the fitted dose curve at least 0.9, where 1 is the maximum; inactive means score below 0.9.

test system: not listed separately; test: Tanguay_ZF_120hpf_TR_legacy: (Legacy) Oregon State University Tanguay Lab 120 Hour Post-fertilization zebrafish Assay for Touch Response (AID 2283667; active means hit-call score of the fitted dose curve at least 0.9, where 1 is the maximum); details: not given
Outline: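 Binary touch-response endpoint in larvae at 120 hpf after static waterborne exposure from embryo stage (28°C, 0.64% DMSO vehicle, 5 uM trimethyltin chloride as positive control); embryos dead at 24 or 120 hpf excluded; fitted as gain versus DMSO.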

SMILES | outcome
CC(C)CCCCCCOC(=O)c1ccc(C(=O)OCCCCCCC(C)C)c(C(=O)OCCCCCCC(C)C)c1 | inactive
CC(C)CCCCCCCOC(=O)CCCCC(=O)OCCCCCCCC(C)C | inactive
CCCCCCc1ccc(O)cc1O | inactive
Cn1c(=O)cc(Oc2ccc(F)cc2F)c2cnc(NCC(C)(C)O)nc21 | inactive
CC1(C)C(=O)N(Br)C(=O)N1Br | inactive
CC(O)CN(CCN(CC(C)O)CC(C)O)CC(C)O (stereo unspecified) | inactive
Fc1ccccc1[C@@H](F)COC1CCC(Nc2ncnc3[nH]ncc23)CC1 (stereo partly specified) | inactive
CCCCC(CC)COC(=O)CCCCCCCCC(=O)OCC(CC)CCCC (stereo unspecified) | inactive
COc1ccc2sc(C(=O)Nc3nnn[nH]3)c(OC(C)C)c2c1 | inactive
C=CC(=C)CCC=C(C)C | inactive
COCCOCCOCCOC | inactive
CCOC(=O)CC(CC(=O)OCC)(OC(C)=O)C(=O)OCC | inactive
CC(C)=CCCC(C)CCO (stereo unspecified) | inactive
O=C1OC(=O)C2C3C=CC(C3)C12 (stereo unspecified) | inactive
CCOC(=O)COc1ccc2c(c1)CC(NCC(O)c1cccc(Cl)c1)CC2 (stereo unspecified) | inactive
O=C1CCCCCN1 | inactive
COC(=O)CC(=O)OC | inactive
O=C(CCCCCCCCc1cccnc1)N1CCC(C=C(c2ccccc2)c2ccccc2)CC1 | inactive
Nc1cccc(N)c1 | inactive
CCCCCCCCCCCCc1ccccc1 | inactive
CCc1cc(SCc2sc(-c3ccc(C(F)(F)F)cc3)nc2CN2CCN(c3ccc(OC)cc3)CC2)ccc1OCC(=O)O | inactive
Cc1ccc(C)c(O)c1 | inactive
CCOCCO | inactive
CC[C@H](C)C(=O)O[C@H]1C[C@@H](C)C=C2C=C[C@H](C)[C@H](CC[C@@H]3C[C@@H](O)CC(=O)O3)[C@H]21 | inactive
CCCC(=O)OCC | inactive
Cc1ccc(S(=O)(=O)O)cc1C | inactive
CC(C)=CCC/C(C)=C/CO | inactive
CC(C)c1cccc(C(C)C)c1N1C(=O)c2ccc(O)cc2C1=O | inactive
COc1cccc(-c2ccc(/C=C\CN3CCCCCC3)cc2Cl)c1 | inactive

read-out: Cytochrome P450 (CYP24A1_1), CYP24A1 (gene 1591); test: LTEA_HepaRG_CYP24A1_1: Life Technologies and Expression Analysis (LTEA) Assay for Cytochrome P450 (CYP24A1_1) using HepaRG (AID 2283671); details: mRNA level, 48 h; actives raise or lower the signal
Outline: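 Differentiated human HepaRG cells were exposed in duplicate for 48 h in serum-free induction medium to eight concentrations (top 100 uM, half-log steps, 0.5% DMSO). CYP24A1 mRNA was quantified by TaqMan qRT-PCR, normalized to ACTB, GAPDH and POLR2A, and fitted bidirectionally versus DMSO.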

SMILES | outcome
CC(C)CCCCCCOC(=O)c1ccc(C(=O)OCCCCCCC(C)C)c(C(=O)OCCCCCCC(C)C)c1 | inactive
C=CC(=C)CCC=C(C)C | inactive
CC(C)c1cccc(C(C)C)c1N1C(=O)c2ccc(O)cc2C1=O | inactive

test system: not listed separately; test: CCTE_Padilla_ZF_144hpf_TERATOSCORE: (Legacy) CCTE's 144 Hour Post-fertilization zebrafish Assay Teratoscore, Padilla Lab (AID 2283679); details: not given;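 on AC50: zebrafish embryos with chorions exposed by immersion from 6-8 hpf to 5 dpf with daily renewal; teratogenicity score from eye scoring of death hatching and malformations at 144 hpf; higher score means more developmental defects relative to DMSO baseline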
Outline: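 Larvae scored by eye at 144 hpf for death, hatching and malformations after a day in clean Hanks'. Before that, daily-renewed exposure at 80 uM (0.4% DMSO, 26C) from roughly 6-8 hpf through 5 dpf, 4 embryos per chemical.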

SMILES | outcome | AC50
CC(C)CCCCCCCOC(=O)CCCCC(=O)OCCCCCCCC(C)C | inactive | 
CCCCCCc1ccc(O)cc1O |  | 14.9 µM (active)
Cn1c(=O)cc(Oc2ccc(F)cc2F)c2cnc(NCC(C)(C)O)nc21 | inactive | 
CC1(C)C(=O)N(Br)C(=O)N1Br | inactive | 
Fc1ccccc1[C@@H](F)COC1CCC(Nc2ncnc3[nH]ncc23)CC1 (stereo partly specified) |  | 13.8 µM (active)
CCCCC(CC)COC(=O)CCCCCCCCC(=O)OCC(CC)CCCC (stereo unspecified) | inactive | 
COc1ccc2sc(C(=O)Nc3nnn[nH]3)c(OC(C)C)c2c1 |  | 34.4 µM (active)
COCCOCCOCCOC | inactive | 
CCOC(=O)CC(CC(=O)OCC)(OC(C)=O)C(=O)OCC | inactive | 
CCOC(=O)COc1ccc2c(c1)CC(NCC(O)c1cccc(Cl)c1)CC2 (stereo unspecified) |  | 6.13 µM (active)
COC(=O)CC(=O)OC | inactive | 
O=C(CCCCCCCCc1cccnc1)N1CCC(C=C(c2ccccc2)c2ccccc2)CC1 |  | 14.2 µM (active)
CCCCCCCCCCCCc1ccccc1 | inactive | 
CCc1cc(SCc2sc(-c3ccc(C(F)(F)F)cc3)nc2CN2CCN(c3ccc(OC)cc3)CC2)ccc1OCC(=O)O |  | 5.47 µM (active)
CC[C@H](C)C(=O)O[C@H]1C[C@@H](C)C=C2C=C[C@H](C)[C@H](CC[C@@H]3C[C@@H](O)CC(=O)O3)[C@H]21 |  | 7.47 nM (active) and 5.89 nM (active) and 5.45 nM (active)
CC(C)=CCC/C(C)=C/CO |  | 15.4 µM (active)
CC(C)c1cccc(C(C)C)c1N1C(=O)c2ccc(O)cc2C1=O |  | 4.71 µM (active)
COc1cccc(-c2ccc(/C=C\CN3CCCCCC3)cc2Cl)c1 |  | 2.73 µM (active)

test system: not listed separately; test: STM_H9_OrnithineISnorm_perc: Stemina devTOX quickPredict H9 human embryonic stem cell (hESC)-based Assay for Ornithine (ORN) Metabolite Biomarker, Normalized (AID 2283712); details: not given;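 further: ornithine released into spent medium during last day measured by mass spectrometry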
Outline: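 UPLC-HRMS readout: endogenous ornithine EIC area / 13C-ORN internal standard, then % of 0.1% DMSO median. H9 hESCs (pluripotent), 72h exposure, re-dosed with fresh media q24h; last 24-h spent media, deproteinized in 40% acetonitrile.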

SMILES | outcome | AC50
Cn1c(=O)cc(Oc2ccc(F)cc2F)c2cnc(NCC(C)(C)O)nc21 | inactive | 
Fc1ccccc1[C@@H](F)COC1CCC(Nc2ncnc3[nH]ncc23)CC1 (stereo partly specified) | inactive | 
COc1ccc2sc(C(=O)Nc3nnn[nH]3)c(OC(C)C)c2c1 |  | 1.33 µM (active)
COCCOCCOCCOC | inactive | 
CCCCCCCCCCCCc1ccccc1 | inactive | 
CC[C@H](C)C(=O)O[C@H]1C[C@@H](C)C=C2C=C[C@H](C)[C@H](CC[C@@H]3C[C@@H](O)CC(=O)O3)[C@H]21 | inactive | 
CC(C)c1cccc(C(C)C)c1N1C(=O)c2ccc(O)cc2C1=O |  | 27.8 µM (active)
COc1cccc(-c2ccc(/C=C\CN3CCCCCC3)cc2Cl)c1 |  | 3.59 µM (active)

test system: not listed separately; test: STM_H9_CystineISnorm_perc: Stemina devTOX quickPredict H9 human embryonic stem cell (hESC)-based Assay for Cystine (CYSS) Metabolite Biomarker, Normalized (AID 2283713); details: not given
Outline: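 UPLC-HRMS read-out: endogenous cystine peak area in spent medium, normalized to isotope-labeled internal standard and to median of 0.1% DMSO controls. Pluripotent H9 cells, 72h exposure, daily medium/compound replenishment; medium from last 24h sampled.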

SMILES | outcome | AC50
Cn1c(=O)cc(Oc2ccc(F)cc2F)c2cnc(NCC(C)(C)O)nc21 | inactive | 
Fc1ccccc1[C@@H](F)COC1CCC(Nc2ncnc3[nH]ncc23)CC1 (stereo partly specified) | inactive | 
COc1ccc2sc(C(=O)Nc3nnn[nH]3)c(OC(C)C)c2c1 |  | 1.65 µM (active)
COCCOCCOCCOC | inactive | 
CCCCCCCCCCCCc1ccccc1 | inactive | 
CC[C@H](C)C(=O)O[C@H]1C[C@@H](C)C=C2C=C[C@H](C)[C@H](CC[C@@H]3C[C@@H](O)CC(=O)O3)[C@H]21 |  | 13.2 µM (active)
CC(C)c1cccc(C(C)C)c1N1C(=O)c2ccc(O)cc2C1=O |  | 24 µM (active)
COc1cccc(-c2ccc(/C=C\CN3CCCCCC3)cc2Cl)c1 |  | 4.11 µM (active)
